# Laboratory results reported in ChEMBL document CHEMBL3433997, “St. Jude Leishmania screening dataset” (2016).
# Target: Solute carrier family 2, facilitated glucose transporter member 1 (Homo sapiens) (UniProt P11166)
# Assay: ST_JUDE_LEISH: Cytotoxicity at 2uM final concentration against transgenic Leishmania Mexicana promastigotes LmGLUT1 that are glucose transport deficient and complemented with the human glucose transporter GLUT1. Activity is measured by DNA content using SYBR green in vitro
# Format: functional
# Solute carrier family 2, facilitated glucose transporter member 1 (Homo sapiens), sequence (P11166 whole entry): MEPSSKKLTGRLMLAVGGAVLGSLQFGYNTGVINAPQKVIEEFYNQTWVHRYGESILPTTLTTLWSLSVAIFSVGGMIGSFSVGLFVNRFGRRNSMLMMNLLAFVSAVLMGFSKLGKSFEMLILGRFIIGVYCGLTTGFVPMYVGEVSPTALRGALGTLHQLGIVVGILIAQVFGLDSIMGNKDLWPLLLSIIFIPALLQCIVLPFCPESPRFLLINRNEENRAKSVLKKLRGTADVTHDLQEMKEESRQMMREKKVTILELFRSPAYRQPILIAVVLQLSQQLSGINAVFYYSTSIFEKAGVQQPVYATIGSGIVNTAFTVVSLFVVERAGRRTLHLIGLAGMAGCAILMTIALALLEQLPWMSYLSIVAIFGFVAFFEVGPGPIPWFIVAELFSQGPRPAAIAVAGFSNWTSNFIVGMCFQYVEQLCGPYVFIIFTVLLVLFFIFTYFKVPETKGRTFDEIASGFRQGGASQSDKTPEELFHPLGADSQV
row,Compound,inhibition [%]
1,N=C(/N=C(/NCCCCCCN/C(=N\C(=N)Nc1ccc(Cl)cc1)N1CCCCC1)N1CCCCC1)Nc1ccc(Cl)cc1,-2.47
2,COc1cc2nc(-c3ccc(Br)cc3)cc(N)c2cc1OC,64.2
3,CC1(C)NC(N)=NC(=N)N1OCCCOc1cccc2ccccc12,54.8
4,Cc1cc(C(F)(F)F)nn1-c1ccc(NC(=O)c2ccco2)cc1,-2.06
5,COc1cc(Nc2ccnc3ccc(C(F)(F)F)cc23)cc(OC)c1OC,18.2
6,Oc1cc2ccccc2cc1CNC1CCCCC1,1.31
7,FC(F)(F)c1ccc2[nH]c(-c3ccc(-c4ccc(CNCC5CCCO5)cc4)cc3)nc2c1 (stereo not given),3.49
8,COc1ccccc1C1CCN(C2CCC(NC(=O)/C=C/c3ccc(F)c(F)c3)CC2)CC1 (stereo not given),-3.94
9,COc1ccc(CCc2ccc(-c3c(C)[nH]c(C)c(Cl)c3=O)cc2)cc1,2.55
10,COc1ccnc(NCCCNCc2cn(S(=O)(=O)c3ccccc3)c3ccccc23)c1,2.74
11,CCC(=O)Nc1ccc(C(O)CN2CCC3(C=Cc4ccccc4O3)CC2)cc1 (stereo not given),3.61
12,O=[N+]([O-])c1ccc(C(O)CNCCc2ccccc2)cc1OCc1ccccc1 (stereo not given),14.1
13,COc1ccccc1-c1[nH]c2ccccc2c1CN1CCC(c2c(C)cccc2C)CC1,16.3
14,Cc1cc2nc(N=C3NC4(c5ccccn5)NC(=Nc5nc6cc(C)c(C)cc6[nH]5)NC4(c4ccccn4)N3)[nH]c2cc1C (stereo not given),2.01
15,CCOc1ccc2c(N/N=C/c3cccc([N+](=O)[O-])c3)cc(C)nc2c1,5.98
16,Cc1ccccc1C1CCN(C2CCC(NC(=O)c3cc(-c4ccccc4)oc3C)CC2)CC1 (stereo not given),-1.06
17,Cc1nn(CC(C)C)c2sc(C(=O)Nc3nc(-c4ccccn4)cs3)cc12,3.49
18,O=C(Nc1ccc(C(F)(F)F)cc1)NC1CCN(CCCCCNC(=O)C2CC2c2ccc(Cl)c(Cl)c2)CC1 (stereo not given),-1.45
19,Cc1ccc(O)cc1Nc1ccnc2cc(-c3cccc(CNCCS(C)(=O)=O)c3)ccc12,1.09
20,O=[N+]([O-])c1cccc(CNCC2CCN(CC3CCCCC3)CC2)c1,-0.61

row,Compound,inhibition [%]
1,Cc1nc(-c2ccc(-c3ccc(NC(=O)c4coc5ccc(N6CC(C)NC(C)C6)cc45)cc3)c(C)c2)no1 (stereo not given),3.42
2,CN(C)CCC1CCN(CCS(=O)(=O)c2cccc(Nc3ccc(-c4ccsc4)cn3)c2)CC1,-0.36
3,CCOc1ccc(NC(=O)c2ccc(NCCCN3CC(C)CC(C)C3)c([N+](=O)[O-])c2)cc1 (stereo not given),2.9
4,CCN(CC)CCCOC(=O)c1ccc2c(c1)-c1ccc(C(=O)OCCCN(CC)CC)c3cccc-2c13,6.8
5,Nc1ncc(-c2cccc(OCc3ccccc3)c2)cc1-c1nnc2ccc(Cl)nn12,1.7
6,O=S(=O)(c1ccc(Cl)cc1Cl)N1CCCCC(c2ccc(C(F)(F)F)cc2)=N1,0.38
7,Cc1cc(Cl)c(S(=O)(=O)NC(C)(C)C)cc1OCC(=O)NC1CCCCC1,-0.97
8,COc1cc(NC(=O)c2ccc(-c3ccc(C(C)=O)cc3)s2)ccc1OCCN1CCCC1,0.3
9,Cc1ccc(C(=O)Nc2cccc(CN3CCCN(Cc4ccc(O)cc4)CC3)c2)s1,-2.38
10,O=C1COc2ccc3ccccc3c21,-2.29
11,CN1CCN(Cc2cc(NC(=O)c3ccc(-c4ccc(Cl)cc4Cl)cc3)ccc2-c2ccccc2)CC1,6.54
12,O=C(NC1CCN(c2ccnc3cc(Cl)ccc23)C1)c1ccc(C(F)(F)F)cc1 (stereo not given),3.93
13,Cc1cc(N2CCOCC2)nc2ccc(NC(=O)c3ccc(Cl)c([N+](=O)[O-])c3)cc12,5.45
14,CN(C)c1ccc(-c2nnc(Sc3ccc(C#N)c([N+](=O)[O-])c3)n2Cc2ccco2)cc1,3.82
15,Cc1[nH]c(C)c(-c2ccc(-c3ccc(Cl)cc3)cc2)c(=O)c1Cl,-0.9
16,Cc1cc(=O)[nH]c2cc(Nc3ccnc(Nc4cccc(C(N)=O)c4)n3)ccc12,3.02
17,CCCCCCNC(=O)C1Cc2c([nH]c3ccc(Br)cc23)C2(CCN(Cc3ccccc3)CC2)N1 (stereo not given),45.6
18,CCn1c(Sc2ccc(C#N)c([N+](=O)[O-])c2)nnc1-c1cccc(Cl)c1,16.9
19,Cc1cc(=NN=Cc2ccc(F)cc2)c2cccc(C)c2[nH]1,3.22
20,O=C(/C=C/c1ccc(Cl)c(Cl)c1)NCCCCCN1CCCC(C(=O)Nc2ccc(F)c(Cl)c2)C1 (stereo not given),3.02

# Target: Hexose transporter 1 (Plasmodium falciparum) (UniProt O97467)
# Assay: ST_JUDE_LEISH: Cytotoxicity at 2uM final concentration against transgenic Leishmania Mexicana promastigotes LmPfHT that are glucose transport deficient and complemented with the Plasmodium falciparum hexose transporter. Activity is measured by DNA content using SYBR green in vitro
# Format: functional
row,Compound,inhibition [%]
1,N=C(/N=C(/NCCCCCCN/C(=N\C(=N)Nc1ccc(Cl)cc1)N1CCCCC1)N1CCCCC1)Nc1ccc(Cl)cc1,-2.65
2,COc1cc2nc(-c3ccc(Br)cc3)cc(N)c2cc1OC,23.6
3,CC1(C)NC(N)=NC(=N)N1OCCCOc1cccc2ccccc12,61.1
4,Cc1cc(C(F)(F)F)nn1-c1ccc(NC(=O)c2ccco2)cc1,-1.65
5,COc1cc(Nc2ccnc3ccc(C(F)(F)F)cc23)cc(OC)c1OC,23.1
6,Oc1cc2ccccc2cc1CNC1CCCCC1,1.41
7,FC(F)(F)c1ccc2[nH]c(-c3ccc(-c4ccc(CNCC5CCCO5)cc4)cc3)nc2c1 (stereo not given),2.61
8,COc1ccccc1C1CCN(C2CCC(NC(=O)/C=C/c3ccc(F)c(F)c3)CC2)CC1 (stereo not given),-1.53
9,COc1ccc(CCc2ccc(-c3c(C)[nH]c(C)c(Cl)c3=O)cc2)cc1,3.51
10,COc1ccnc(NCCCNCc2cn(S(=O)(=O)c3ccccc3)c3ccccc23)c1,3.67
11,CCC(=O)Nc1ccc(C(O)CN2CCC3(C=Cc4ccccc4O3)CC2)cc1 (stereo not given),2.65
12,O=[N+]([O-])c1ccc(C(O)CNCCc2ccccc2)cc1OCc1ccccc1 (stereo not given),14
13,COc1ccccc1-c1[nH]c2ccccc2c1CN1CCC(c2c(C)cccc2C)CC1,16.1
14,Cc1cc2nc(N=C3NC4(c5ccccn5)NC(=Nc5nc6cc(C)c(C)cc6[nH]5)NC4(c4ccccn4)N3)[nH]c2cc1C (stereo not given),-0.16
15,CCOc1ccc2c(N/N=C/c3cccc([N+](=O)[O-])c3)cc(C)nc2c1,4.85
16,Cc1ccccc1C1CCN(C2CCC(NC(=O)c3cc(-c4ccccc4)oc3C)CC2)CC1 (stereo not given),0.71
17,Cc1nn(CC(C)C)c2sc(C(=O)Nc3nc(-c4ccccn4)cs3)cc12,3.41
18,O=C(Nc1ccc(C(F)(F)F)cc1)NC1CCN(CCCCCNC(=O)C2CC2c2ccc(Cl)c(Cl)c2)CC1 (stereo not given),-1.93
19,Cc1ccc(O)cc1Nc1ccnc2cc(-c3cccc(CNCCS(C)(=O)=O)c3)ccc12,0.12
20,O=[N+]([O-])c1cccc(CNCC2CCN(CC3CCCCC3)CC2)c1,3.2

row,Compound,inhibition [%]
1,Cc1nc(-c2ccc(-c3ccc(NC(=O)c4coc5ccc(N6CC(C)NC(C)C6)cc45)cc3)c(C)c2)no1 (stereo not given),5.16
2,CN(C)CCC1CCN(CCS(=O)(=O)c2cccc(Nc3ccc(-c4ccsc4)cn3)c2)CC1,0.82
3,CCOc1ccc(NC(=O)c2ccc(NCCCN3CC(C)CC(C)C3)c([N+](=O)[O-])c2)cc1 (stereo not given),0.9
4,CCN(CC)CCCOC(=O)c1ccc2c(c1)-c1ccc(C(=O)OCCCN(CC)CC)c3cccc-2c13,3.93
5,Nc1ncc(-c2cccc(OCc3ccccc3)c2)cc1-c1nnc2ccc(Cl)nn12,1.29
6,O=S(=O)(c1ccc(Cl)cc1Cl)N1CCCCC(c2ccc(C(F)(F)F)cc2)=N1,0.43
7,Cc1cc(Cl)c(S(=O)(=O)NC(C)(C)C)cc1OCC(=O)NC1CCCCC1,0.93
8,COc1cc(NC(=O)c2ccc(-c3ccc(C(C)=O)cc3)s2)ccc1OCCN1CCCC1,-0.14
9,Cc1ccc(C(=O)Nc2cccc(CN3CCCN(Cc4ccc(O)cc4)CC3)c2)s1,0.41
10,O=C1COc2ccc3ccccc3c21,0.78
11,CN1CCN(Cc2cc(NC(=O)c3ccc(-c4ccc(Cl)cc4Cl)cc3)ccc2-c2ccccc2)CC1,2.47
12,O=C(NC1CCN(c2ccnc3cc(Cl)ccc23)C1)c1ccc(C(F)(F)F)cc1 (stereo not given),3.66
13,Cc1cc(N2CCOCC2)nc2ccc(NC(=O)c3ccc(Cl)c([N+](=O)[O-])c3)cc12,3.08
14,CN(C)c1ccc(-c2nnc(Sc3ccc(C#N)c([N+](=O)[O-])c3)n2Cc2ccco2)cc1,2.83
15,Cc1[nH]c(C)c(-c2ccc(-c3ccc(Cl)cc3)cc2)c(=O)c1Cl,0.3
16,Cc1cc(=O)[nH]c2cc(Nc3ccnc(Nc4cccc(C(N)=O)c4)n3)ccc12,3.83
17,CCCCCCNC(=O)C1Cc2c([nH]c3ccc(Br)cc23)C2(CCN(Cc3ccccc3)CC2)N1 (stereo not given),15.5
18,CCn1c(Sc2ccc(C#N)c([N+](=O)[O-])c2)nnc1-c1cccc(Cl)c1,14.9
19,Cc1cc(=NN=Cc2ccc(F)cc2)c2cccc(C)c2[nH]1,2.28
20,O=C(/C=C/c1ccc(Cl)c(Cl)c1)NCCCCCN1CCCC(C(=O)Nc2ccc(F)c(Cl)c2)C1 (stereo not given),5.25
